Our source for the binding signal values is PMC7862700, “An all-to-all approach to the identification of sequence-specific readers for epigenetic DNA modifications on cytosine”.

Common to all, as to assay: DAPPL (digital affinity profiling via proximity ligation, sequencing); 10 mM Tris-HCl pH 7.5, 50 mM NaCl, 1 mM DTT, 4% glycerol, room temperature, 30 min; GST-TFs on glutathione beads, 16-mer random dsDNA library, 0.1% formaldehyde crosslink after washing; high values mean tight binding
For assay [1], the target named is T1, FLI1 (Homo sapiens, UniProt Q01543 1-452).
T1 sequence: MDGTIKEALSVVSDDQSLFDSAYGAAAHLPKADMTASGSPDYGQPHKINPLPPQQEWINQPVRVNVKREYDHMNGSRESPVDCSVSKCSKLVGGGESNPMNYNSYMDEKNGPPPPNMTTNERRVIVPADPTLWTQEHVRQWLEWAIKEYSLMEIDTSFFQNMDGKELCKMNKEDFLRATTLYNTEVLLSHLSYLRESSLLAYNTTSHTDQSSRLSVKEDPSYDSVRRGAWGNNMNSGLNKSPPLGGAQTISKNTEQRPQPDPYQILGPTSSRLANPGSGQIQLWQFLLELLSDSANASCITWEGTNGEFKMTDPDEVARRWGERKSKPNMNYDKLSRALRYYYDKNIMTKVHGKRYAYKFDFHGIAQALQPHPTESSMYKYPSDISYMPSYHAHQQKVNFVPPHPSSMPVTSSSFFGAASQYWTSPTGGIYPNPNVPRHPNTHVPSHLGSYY
Conditions: protein: recombinant; tags: N-terminal GST; dsDNA, one strand shown. The method in brief:
(§1)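 Pools were built from human transcription factors expressed in yeast as GST fusions, captured on glutathione beads and DNA-barcoded, along with a tag-only sample. Incubation with 200 nmole of a 16-mer random double-stranded DNA library lasted 30 min at room temperature in Tris/NaCl/DTT/glycerol buffer, and was followed by washing, 0.1% formaldehyde crosslinking, proximity ligation, PCR amplification and Illumina NextSeq500 sequencing. Binding signal is the quotient of each hexamer's read frequency for a factor and its frequency for the tag-only sample.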

Assay [2] deals with T2, ELK1 (Homo sapiens, UniProt P19419 1-428).
T2 sequence: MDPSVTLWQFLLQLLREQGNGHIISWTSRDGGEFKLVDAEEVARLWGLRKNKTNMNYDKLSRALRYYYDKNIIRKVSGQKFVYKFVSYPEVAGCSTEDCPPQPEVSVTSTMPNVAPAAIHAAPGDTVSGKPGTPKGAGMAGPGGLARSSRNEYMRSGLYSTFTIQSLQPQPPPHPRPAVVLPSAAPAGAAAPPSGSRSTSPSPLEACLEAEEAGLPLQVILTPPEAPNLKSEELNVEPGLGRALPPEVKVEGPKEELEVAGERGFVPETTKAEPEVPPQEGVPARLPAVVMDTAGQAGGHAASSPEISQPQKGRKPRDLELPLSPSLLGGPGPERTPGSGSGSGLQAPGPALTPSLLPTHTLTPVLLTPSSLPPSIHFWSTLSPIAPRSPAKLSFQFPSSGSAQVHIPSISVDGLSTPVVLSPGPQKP
Conditions: protein: recombinant; tags: N-terminal GST; dsDNA, one strand shown. In short, it runs like this: as §1

Assay [3] has as its target T3, GABPA (Homo sapiens, UniProt Q06546 1-454).
T3 sequence: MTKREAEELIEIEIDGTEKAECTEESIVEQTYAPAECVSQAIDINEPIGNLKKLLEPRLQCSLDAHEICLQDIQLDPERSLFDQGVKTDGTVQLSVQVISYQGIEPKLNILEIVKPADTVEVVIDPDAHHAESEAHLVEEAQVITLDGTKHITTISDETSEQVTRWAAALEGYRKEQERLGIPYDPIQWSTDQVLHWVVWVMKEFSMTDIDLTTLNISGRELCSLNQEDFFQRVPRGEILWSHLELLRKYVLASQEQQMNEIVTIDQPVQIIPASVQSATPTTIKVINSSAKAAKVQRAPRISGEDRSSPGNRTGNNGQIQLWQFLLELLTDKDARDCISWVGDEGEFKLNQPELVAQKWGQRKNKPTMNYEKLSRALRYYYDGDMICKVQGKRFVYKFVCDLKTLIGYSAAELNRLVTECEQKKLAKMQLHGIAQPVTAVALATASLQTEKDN
Conditions: protein: recombinant; tags: N-terminal GST; dsDNA, one strand shown. In short, it runs like this:
as §1

Assay [4] deals with T4, ERG (Homo sapiens, UniProt P11308 1-479).
T4 sequence: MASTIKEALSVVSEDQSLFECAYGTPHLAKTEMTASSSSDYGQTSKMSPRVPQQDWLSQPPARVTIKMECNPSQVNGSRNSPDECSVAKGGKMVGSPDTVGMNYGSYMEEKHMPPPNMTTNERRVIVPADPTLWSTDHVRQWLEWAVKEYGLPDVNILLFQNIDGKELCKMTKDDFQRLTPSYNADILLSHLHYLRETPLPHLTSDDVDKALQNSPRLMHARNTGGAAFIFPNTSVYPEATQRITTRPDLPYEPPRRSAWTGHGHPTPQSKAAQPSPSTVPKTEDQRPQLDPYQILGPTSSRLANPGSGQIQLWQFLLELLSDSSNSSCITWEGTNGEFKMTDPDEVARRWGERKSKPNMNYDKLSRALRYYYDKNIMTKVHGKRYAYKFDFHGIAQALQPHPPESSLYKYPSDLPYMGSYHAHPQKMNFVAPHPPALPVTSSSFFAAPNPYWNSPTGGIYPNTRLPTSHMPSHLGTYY
Conditions: protein: recombinant; tags: N-terminal GST; dsDNA, one strand shown. The method in brief: as §1

Assay [5] has as its target ELF1 (Homo sapiens, UniProt P32519 1-619). Conditions: protein: recombinant; tags: N-terminal GST; dsDNA, one strand shown. In short, it runs like this:
as §1

The target of assay [6] is T5, EHF (Homo sapiens, UniProt Q9NZC4 1-300).
T5 sequence: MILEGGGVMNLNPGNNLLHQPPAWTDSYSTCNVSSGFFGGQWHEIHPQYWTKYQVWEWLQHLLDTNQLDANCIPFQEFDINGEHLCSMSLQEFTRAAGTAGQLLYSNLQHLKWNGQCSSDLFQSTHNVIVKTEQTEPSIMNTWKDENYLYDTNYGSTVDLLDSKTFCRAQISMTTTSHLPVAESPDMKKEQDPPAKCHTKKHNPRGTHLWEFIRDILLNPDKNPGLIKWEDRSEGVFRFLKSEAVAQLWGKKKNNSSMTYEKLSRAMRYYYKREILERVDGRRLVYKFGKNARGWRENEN
Conditions: protein: recombinant; tags: N-terminal GST; dsDNA, one strand shown. The method in brief: as §1

Assay [7] concerns the target SPI1 (Homo sapiens, UniProt P17947 1-270). Conditions: protein: recombinant; tags: N-terminal GST; dsDNA, one strand shown. The method in brief: as §1
For assay [8], the target named is SPIB (Homo sapiens, UniProt Q01892 1-262). Conditions: protein: recombinant; tags: N-terminal GST; dsDNA, one strand shown. The method in brief:
as §1

In assay [9] the target is T6, ELK3 (Homo sapiens, UniProt P41970 1-407).
T6 sequence: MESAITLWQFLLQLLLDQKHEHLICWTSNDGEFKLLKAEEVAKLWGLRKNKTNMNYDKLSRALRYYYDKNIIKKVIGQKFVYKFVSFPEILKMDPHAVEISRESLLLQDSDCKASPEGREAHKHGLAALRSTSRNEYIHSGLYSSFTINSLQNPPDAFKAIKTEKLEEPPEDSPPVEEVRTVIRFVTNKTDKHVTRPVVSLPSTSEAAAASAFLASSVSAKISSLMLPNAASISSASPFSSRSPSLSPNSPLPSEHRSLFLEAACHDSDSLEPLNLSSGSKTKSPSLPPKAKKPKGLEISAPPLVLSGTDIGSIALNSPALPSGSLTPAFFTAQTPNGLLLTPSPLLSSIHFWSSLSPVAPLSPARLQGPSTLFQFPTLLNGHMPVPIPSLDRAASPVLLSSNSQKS
Conditions: protein: recombinant; tags: N-terminal GST; dsDNA, one strand shown. The method in brief: as §1

Assay [10] deals with ETV5 (Homo sapiens, UniProt P41161 1-510). Conditions: protein: recombinant; tags: N-terminal GST; dsDNA, one strand shown. The method in brief:
as §1

In assay [11] the target is HSF1 (Homo sapiens, UniProt Q00613 1-529). Conditions: protein: recombinant; tags: N-terminal GST; chain copies: 3; dsDNA, one strand shown. In short, it runs like this:
as §1

The target of assay [12] is T7, SPIC (Homo sapiens, UniProt Q8N5J4 1-248).
T7 sequence: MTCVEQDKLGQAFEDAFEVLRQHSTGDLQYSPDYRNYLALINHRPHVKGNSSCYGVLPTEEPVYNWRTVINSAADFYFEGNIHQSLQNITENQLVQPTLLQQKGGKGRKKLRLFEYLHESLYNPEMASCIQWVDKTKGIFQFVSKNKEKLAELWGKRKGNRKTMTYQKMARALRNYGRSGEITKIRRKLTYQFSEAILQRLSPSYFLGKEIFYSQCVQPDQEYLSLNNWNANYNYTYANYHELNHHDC
Conditions: protein: recombinant; tags: N-terminal GST; dsDNA, one strand shown. The method in brief:
as §1

In assay [13] the target is ELF4 (Homo sapiens, UniProt Q99607 1-663). Conditions: protein: recombinant; tags: N-terminal GST; dsDNA, one strand shown. The method in brief:
as §1

Assay [14] addresses T8, ELK4 (Homo sapiens, UniProt P28324-2 1-405).
T8 sequence: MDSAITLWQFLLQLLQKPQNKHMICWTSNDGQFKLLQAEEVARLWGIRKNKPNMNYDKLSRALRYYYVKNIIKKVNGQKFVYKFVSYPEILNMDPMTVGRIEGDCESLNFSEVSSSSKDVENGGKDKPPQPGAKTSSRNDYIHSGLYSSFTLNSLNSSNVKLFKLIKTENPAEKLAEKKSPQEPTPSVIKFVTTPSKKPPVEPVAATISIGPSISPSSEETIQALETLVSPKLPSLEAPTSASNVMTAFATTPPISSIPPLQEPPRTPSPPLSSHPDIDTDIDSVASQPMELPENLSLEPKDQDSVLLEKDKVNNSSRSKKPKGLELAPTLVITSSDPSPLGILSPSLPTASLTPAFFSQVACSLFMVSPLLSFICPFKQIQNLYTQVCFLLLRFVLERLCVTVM
Conditions: protein: recombinant; tags: N-terminal GST; dsDNA, one strand shown. The method in brief: as §1

In assay [15] the target is T9, ETV2 (Homo sapiens, UniProt O00321 1-342).
T9 sequence: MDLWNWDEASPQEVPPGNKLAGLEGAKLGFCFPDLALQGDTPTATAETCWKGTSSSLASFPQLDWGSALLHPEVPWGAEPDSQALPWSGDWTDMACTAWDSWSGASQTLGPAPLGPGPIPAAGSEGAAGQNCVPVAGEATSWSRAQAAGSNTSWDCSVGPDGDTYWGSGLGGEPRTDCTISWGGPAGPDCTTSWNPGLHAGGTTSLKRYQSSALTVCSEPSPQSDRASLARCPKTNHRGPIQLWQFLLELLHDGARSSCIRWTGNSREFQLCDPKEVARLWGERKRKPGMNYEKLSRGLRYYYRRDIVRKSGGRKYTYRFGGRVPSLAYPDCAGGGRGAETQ
Conditions: protein: recombinant; tags: N-terminal GST; dsDNA, one strand shown. In short, it runs like this: as §1

Assay [16] addresses T10, ELF3 (Homo sapiens, UniProt P78545 1-371).
T10 sequence: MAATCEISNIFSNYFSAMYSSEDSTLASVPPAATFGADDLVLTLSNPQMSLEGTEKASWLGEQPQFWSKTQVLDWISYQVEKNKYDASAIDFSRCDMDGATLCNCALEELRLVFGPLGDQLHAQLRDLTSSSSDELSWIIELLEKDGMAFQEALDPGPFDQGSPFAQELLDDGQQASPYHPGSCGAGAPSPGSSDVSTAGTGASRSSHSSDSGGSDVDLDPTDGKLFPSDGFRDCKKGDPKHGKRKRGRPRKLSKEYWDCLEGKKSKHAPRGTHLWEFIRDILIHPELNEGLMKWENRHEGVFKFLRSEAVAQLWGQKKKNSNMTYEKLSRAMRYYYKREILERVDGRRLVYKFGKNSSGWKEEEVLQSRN
Conditions: protein: recombinant; tags: N-terminal GST; dsDNA, one strand shown. The method in brief:
as §1

In assay [17] the target is CRX (Homo sapiens, UniProt O43186 1-299). Conditions: protein: recombinant; tags: N-terminal GST; dsDNA, one strand shown. In short, it runs like this: as §1
Assay [18] addresses ETV1 (Homo sapiens, UniProt P50549 1-477). Conditions: protein: recombinant; tags: N-terminal GST; dsDNA, one strand shown. In short, it runs like this: as §1

Chain of ELF4 (Q99607 whole entry): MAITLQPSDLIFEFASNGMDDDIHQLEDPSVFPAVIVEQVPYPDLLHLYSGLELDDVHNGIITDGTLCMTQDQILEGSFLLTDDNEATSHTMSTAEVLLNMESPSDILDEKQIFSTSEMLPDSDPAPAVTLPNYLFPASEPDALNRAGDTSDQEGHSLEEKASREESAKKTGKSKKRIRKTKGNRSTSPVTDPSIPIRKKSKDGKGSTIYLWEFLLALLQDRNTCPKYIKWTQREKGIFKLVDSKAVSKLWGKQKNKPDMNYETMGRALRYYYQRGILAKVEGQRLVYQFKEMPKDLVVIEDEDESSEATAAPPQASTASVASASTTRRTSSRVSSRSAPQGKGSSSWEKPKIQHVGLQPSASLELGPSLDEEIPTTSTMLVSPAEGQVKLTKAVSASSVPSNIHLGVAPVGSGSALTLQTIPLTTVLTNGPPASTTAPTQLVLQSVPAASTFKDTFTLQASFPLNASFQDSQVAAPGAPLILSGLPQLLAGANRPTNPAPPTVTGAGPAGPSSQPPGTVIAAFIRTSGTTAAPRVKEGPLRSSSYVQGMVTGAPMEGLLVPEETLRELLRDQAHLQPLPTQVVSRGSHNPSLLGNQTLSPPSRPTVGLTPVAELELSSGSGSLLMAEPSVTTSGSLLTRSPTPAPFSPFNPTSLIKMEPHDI
Chain of ELF1 (P32519 whole entry): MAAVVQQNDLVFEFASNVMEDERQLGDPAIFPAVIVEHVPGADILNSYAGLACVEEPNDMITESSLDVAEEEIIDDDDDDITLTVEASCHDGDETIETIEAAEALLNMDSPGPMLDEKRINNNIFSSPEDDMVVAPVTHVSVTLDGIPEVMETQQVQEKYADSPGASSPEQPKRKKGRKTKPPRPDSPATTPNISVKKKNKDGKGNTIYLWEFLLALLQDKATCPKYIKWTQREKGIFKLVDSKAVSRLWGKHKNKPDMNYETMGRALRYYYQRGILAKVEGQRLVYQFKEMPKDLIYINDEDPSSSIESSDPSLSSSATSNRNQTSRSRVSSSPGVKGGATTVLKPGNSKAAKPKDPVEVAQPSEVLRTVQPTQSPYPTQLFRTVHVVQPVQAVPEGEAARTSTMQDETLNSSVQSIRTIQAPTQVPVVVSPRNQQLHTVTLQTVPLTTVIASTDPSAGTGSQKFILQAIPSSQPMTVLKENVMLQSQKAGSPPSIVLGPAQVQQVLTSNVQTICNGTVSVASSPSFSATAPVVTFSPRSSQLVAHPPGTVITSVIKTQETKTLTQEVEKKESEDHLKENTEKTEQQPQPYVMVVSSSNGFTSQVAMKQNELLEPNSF
Chain of HSF1 (Q00613 whole entry): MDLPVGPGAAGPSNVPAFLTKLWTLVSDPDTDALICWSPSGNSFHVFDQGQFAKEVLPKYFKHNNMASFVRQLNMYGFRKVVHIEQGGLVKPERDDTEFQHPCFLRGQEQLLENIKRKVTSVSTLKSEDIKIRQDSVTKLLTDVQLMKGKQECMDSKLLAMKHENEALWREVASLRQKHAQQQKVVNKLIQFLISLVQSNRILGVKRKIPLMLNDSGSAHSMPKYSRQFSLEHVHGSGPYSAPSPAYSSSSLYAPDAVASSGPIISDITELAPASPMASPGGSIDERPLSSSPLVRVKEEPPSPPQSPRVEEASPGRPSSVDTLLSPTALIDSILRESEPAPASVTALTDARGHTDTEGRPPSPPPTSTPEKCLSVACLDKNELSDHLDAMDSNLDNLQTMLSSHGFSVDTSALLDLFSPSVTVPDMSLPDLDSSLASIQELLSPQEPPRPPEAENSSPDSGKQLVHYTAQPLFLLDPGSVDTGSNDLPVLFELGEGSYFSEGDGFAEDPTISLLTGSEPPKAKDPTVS
Chain of SPIB (Q01892 whole entry): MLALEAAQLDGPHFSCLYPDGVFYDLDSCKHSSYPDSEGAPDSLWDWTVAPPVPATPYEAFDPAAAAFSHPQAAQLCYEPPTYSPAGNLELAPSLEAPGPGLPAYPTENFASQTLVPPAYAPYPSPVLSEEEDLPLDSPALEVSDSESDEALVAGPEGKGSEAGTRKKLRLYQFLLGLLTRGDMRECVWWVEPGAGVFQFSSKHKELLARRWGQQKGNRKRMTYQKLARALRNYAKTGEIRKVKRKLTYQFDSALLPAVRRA
Chain of CRX (O43186 whole entry): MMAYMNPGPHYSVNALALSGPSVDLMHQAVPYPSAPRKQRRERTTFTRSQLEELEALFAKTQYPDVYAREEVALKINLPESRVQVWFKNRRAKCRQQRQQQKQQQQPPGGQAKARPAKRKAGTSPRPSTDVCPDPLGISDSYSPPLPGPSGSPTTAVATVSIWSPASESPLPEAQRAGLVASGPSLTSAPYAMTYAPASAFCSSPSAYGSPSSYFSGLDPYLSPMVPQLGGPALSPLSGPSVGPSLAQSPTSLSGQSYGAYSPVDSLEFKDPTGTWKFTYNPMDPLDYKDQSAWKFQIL
Chain of ETV1 (P50549 whole entry): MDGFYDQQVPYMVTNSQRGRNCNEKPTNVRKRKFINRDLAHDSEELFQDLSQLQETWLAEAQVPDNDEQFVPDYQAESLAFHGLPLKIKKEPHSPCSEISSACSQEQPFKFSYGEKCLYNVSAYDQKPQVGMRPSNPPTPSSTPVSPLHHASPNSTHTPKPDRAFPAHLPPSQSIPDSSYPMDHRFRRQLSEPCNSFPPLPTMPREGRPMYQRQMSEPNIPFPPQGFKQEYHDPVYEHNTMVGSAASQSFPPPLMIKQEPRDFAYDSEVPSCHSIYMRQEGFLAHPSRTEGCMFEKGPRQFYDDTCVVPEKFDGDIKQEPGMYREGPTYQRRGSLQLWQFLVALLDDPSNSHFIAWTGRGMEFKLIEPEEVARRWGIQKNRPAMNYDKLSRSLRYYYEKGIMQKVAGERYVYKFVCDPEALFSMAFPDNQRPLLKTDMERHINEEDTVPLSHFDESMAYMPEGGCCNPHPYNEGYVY
Chain of ETV5 (P41161 whole entry): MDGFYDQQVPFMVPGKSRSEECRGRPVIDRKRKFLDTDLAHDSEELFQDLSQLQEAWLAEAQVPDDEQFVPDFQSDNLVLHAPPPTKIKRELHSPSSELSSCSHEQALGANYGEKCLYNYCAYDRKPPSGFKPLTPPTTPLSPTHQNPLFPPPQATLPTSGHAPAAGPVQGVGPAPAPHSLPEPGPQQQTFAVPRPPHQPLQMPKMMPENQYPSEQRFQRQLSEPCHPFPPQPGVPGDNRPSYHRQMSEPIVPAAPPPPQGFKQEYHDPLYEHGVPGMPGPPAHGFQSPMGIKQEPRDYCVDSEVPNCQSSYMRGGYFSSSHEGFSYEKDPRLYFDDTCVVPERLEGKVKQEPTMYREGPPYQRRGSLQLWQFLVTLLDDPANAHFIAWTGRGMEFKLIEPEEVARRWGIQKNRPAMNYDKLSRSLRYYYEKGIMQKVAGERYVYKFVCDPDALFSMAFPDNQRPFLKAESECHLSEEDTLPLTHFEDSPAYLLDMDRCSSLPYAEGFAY

In the case of CTATTA, the binding signal was 1.18 fold enrichment (6-mer frequency, TF over GST control) in assay [1]; 1.05 fold enrichment (6-mer frequency, TF over GST control) in assay [2]; 1.06 fold enrichment (6-mer frequency, TF over GST control) in assay [3]; 1.07 fold enrichment (6-mer frequency, TF over GST control) in assay [4]; 1.09 fold enrichment (6-mer frequency, TF over GST control) in assay [5]; 1.12 fold enrichment (6-mer frequency, TF over GST control) in [6]. Moreover, the binding signal in [7] is 1.1 fold enrichment (6-mer frequency, TF over GST control); in [8], 1.13 fold enrichment (6-mer frequency, TF over GST control); in [9], 1.04 fold enrichment (6-mer frequency, TF over GST control); in [10] it was 1.14 fold enrichment (6-mer frequency, TF over GST control); in assay [11] it was 1.3 fold enrichment (6-mer frequency, TF over GST control); in [12], 1.07 fold enrichment (6-mer frequency, TF over GST control). Moreover, the binding signal was 1.14 fold enrichment (6-mer frequency, TF over GST control) in assay [13]; 1.09 fold enrichment (6-mer frequency, TF over GST control) in assay [14]; 1.13 fold enrichment (6-mer frequency, TF over GST control) in assay [15]; 1.03 fold enrichment (6-mer frequency, TF over GST control) in assay [16]; 1.76 fold enrichment (6-mer frequency, TF over GST control) in [17]; 1.14 fold enrichment (6-mer frequency, TF over GST control) in assay [18].
